# Experimental data reported in PubChem BioAssay.
# The list shows a part of the results. The source made the active and inactive calls.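 The calls were made as follows, unless noted: active = GFP response above 150% of the DMSO level; inconclusive = fewer than 70 events counted for a yeast strain; inactive = the rest.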
# Key:
# [1] = hit retest on RPL19A-GFP reporter strain – cell-based, S. cerevisiae, flow cytometry, cherry picks, mother/daughter gates, confirmation (AID 2270;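 active = GFP response below 50% of the DMSO control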); details: 3 h, at 10 µM, stronger effect = lower value, 100 = same GFP as DMSO wells
# [2] = yeast TOR pathway reporter LAP4-GFP change – cell-based, cherry picks, flow cytometry, mother/daughter gates, confirmation (AID 2271;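 active = GFP response above 150% of the DMSO control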;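 also: ratio of sample to DMSO plate mean so 100% equals DMSO level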); details: S. cerevisiae LAP4-GFP strain, 3 h, at 10 µM, stronger effect = higher value, 100 means same as DMSO control
# [3] = TOR pathway reporter MEP2-GFP, retest of hits – S. cerevisiae, flow cytometry GFP, cherry picks, confirmation (AID 2272;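 active = GFP response above 150% of the DMSO control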;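 also: ratio of well signal to plate DMSO mean so 100% equals DMSO level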); details: S. cerevisiae MEP2-GFP strain, 3 h, at 10 µM, stronger effect = higher value
# [4] = yeast AGP1-GFP fluorescence change, single-dose – cell-based, flow cytometry, S. cerevisiae, cherry picks, confirmation (AID 2273);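 also: median GFP channel fluorescence over the whole cell population gate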; details: S. cerevisiae AGP1-GFP strain, 3 h, at 10 µM
# [5] = TOR pathway CIT2 reporter hit retest – S. cerevisiae, GFP fusion, cherry picks, mother/daughter gates, confirmation (AID 2274); details: S. cerevisiae CIT2-GFP strain, flow cytometry, 3 h, at 10 µM, stronger effect = higher value
# [6] = green-channel fluorescence artefact in S. cerevisiae – s288c strain, artefact control for yeast TOR pathway GFP screen, dose response (AID 2757;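 active = fluorescence span over the dose series, or activity score, above about 33, limit read from the data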;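 also: thousands of bead-calibrated equivalent soluble fluorophore molecules from median cell fluorescence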); details: 520 nm autofluorescence, flow cytometry, 3 h, at 33 µM, stronger effect = higher value, zero means same as solvent-only cells
# [7] = measured here: daughter cell gate
# [8] = measured here: mother cell gate
# [9] = measured here: daughter cell gate response
# [10] = measured here: mother cell gate response
Compound,GFP response vs DMSO [1],"GFP response vs DMSO [1, 7]","GFP response vs DMSO [1, 8]",GFP response relative to DMSO [2],"GFP response relative to DMSO [2, 9]","GFP response relative to DMSO [2, 10]",GFP response vs DMSO [3],"GFP response, % of DMSO [4]","GFP response, % of DMSO [5]","GFP response, % of DMSO [5, 7]","GFP response, % of DMSO [5, 8]",fluorescence change (kMESF span) [6]
Oc1c(CN2CCN(c3ccc(F)cc3)CC2)cc(Cl)c2cccnc12,101% (inactive),102%,94.3%,264% (active),253%,245%,187% (active),104% (inactive),141% (inactive),159%,125%,0.21 (inactive)
Oc1ccc(Br)cc1/C=N/Nc1ccccn1,93.9% (inactive),92.3%,83.8%,263% (active),222%,261%,129% (inactive),91% (inactive),112% (inactive),113%,98%,1.31 (inactive)
Cc1ccc(/C=C2/C(=O)ON=C2c2ccccc2)o1,90.4% (inactive),87.7%,82.8%,250% (active),–,219%,129% (inactive),88.4% (inactive),92.1% (inactive),90.9%,77%,–
Cc1cc(C)n(C(=O)/C(C#N)=N\Nc2ccccc2[N+](=O)[O-])n1,91.7% (inactive),71.4%,88.6%,138% (inactive),98.7%,154%,163% (inactive),123% (inactive),102% (inactive),73.6%,105%,–
Cc1cccc2c1NC(=O)/C2=C\C(=O)c1cccs1,97.2% (inactive),91.1%,89.1%,164% (active),148%,160%,104% (inactive),107% (inactive),92.6% (inactive),99.7%,83.7%,–
Cc1cccc(OCCN2CSC(=S)N(C)C2)c1,95.6% (inactive),94.4%,92.7%,174% (active),161%,167%,168% (inactive),118% (inactive),131% (inactive),130%,122%,–
Oc1c(N=Nc2ccccn2)ccc2ccccc12,94.8% (inactive),83.8%,87.3%,95.3% (inactive),–,66%,104% (inactive),84.7% (inactive),93.5% (inactive),94.6%,81.6%,–
O=C(N/N=C/c1ccc(-c2ccc(Br)cc2)o1)c1ccc2c(c1)OCO2,102% (inactive),98.6%,101%,99.5% (inactive),95.9%,98.4%,103% (inactive),98.8% (inactive),102% (inactive),99.2%,98.1%,–
O=C(Nc1ccccc1N1CCOCC1)c1ccc([N+](=O)[O-])o1,58.5% (inactive),82.8%,47.8%,128% (inactive),104%,116%,90.5% (inactive),87.6% (inactive),63.9% (inactive),77.5%,55.2%,–
Cc1cccn2c(=O)c3cc(C(=O)NCCc4ccccc4)c(=N)n(CCCn4ccnc4)c3nc12,95.8% (inactive),94.7%,95%,96.5% (inactive),–,92.3%,103% (inactive),98.6% (inactive),100% (inactive),99.3%,97.1%,–
Cc1[nH][nH]c(=O)c1C(c1ccc(-c2ccc(Cl)cc2)o1)c1c(C)[nH][nH]c1=O,101% (inactive),102%,99.8%,188% (active),179%,179%,114% (inactive),103% (inactive),101% (inactive),102%,95.6%,0.2 (inactive)
CC(C)(C)C(=O)NC(=S)NNC(=O)c1ccc(-c2ccccc2)cc1,116% (inactive),84.5%,104%,228% (active),–,209%,141% (inactive),129% (inactive),132% (inactive),99.3%,113%,–
O=C(c1ccc(Cl)c([N+](=O)[O-])c1)N1CCN(c2ccccc2)CC1,99.4% (inactive),101%,96.7%,116% (inactive),114%,111%,102% (inactive),97.8% (inactive),95.5% (inactive),101%,92.6%,2.52 (inactive)
O=C1Oc2ccccc2C(=O)/C1=C/c1ccccc1O,91.3% (inactive),89.3%,80.2%,394% (active),246%,373%,105% (inactive),91% (inactive),79.8% (inactive),91.7%,67.7%,0.71 (inactive)
CCc1noc(C)c1C(=O)Nc1nc2ccc(OC)cc2s1,91.8% (inactive),92.7%,92.5%,108% (inactive),108%,111%,99.3% (inactive),95.5% (inactive),90.3% (inactive),92.3%,90.4%,–
O=C1c2cccc3cccc(c23)C(=O)N1c1ccncc1,96.4% (inactive),97%,98.8%,84.9% (inactive),85%,84.7%,97.5% (inactive),103% (inactive),105% (inactive),106%,106%,–
